# In all, about 69,000 compounds went through this assay and about 420 (0.61%) showed an effect of 50% or more. The entries come from a sample that favours strong results as a whole.
# Target: T1, Histidine--tRNA ligase (Leishmania infantum) (UniProt A4I591)
# T1 sequence (whole entry): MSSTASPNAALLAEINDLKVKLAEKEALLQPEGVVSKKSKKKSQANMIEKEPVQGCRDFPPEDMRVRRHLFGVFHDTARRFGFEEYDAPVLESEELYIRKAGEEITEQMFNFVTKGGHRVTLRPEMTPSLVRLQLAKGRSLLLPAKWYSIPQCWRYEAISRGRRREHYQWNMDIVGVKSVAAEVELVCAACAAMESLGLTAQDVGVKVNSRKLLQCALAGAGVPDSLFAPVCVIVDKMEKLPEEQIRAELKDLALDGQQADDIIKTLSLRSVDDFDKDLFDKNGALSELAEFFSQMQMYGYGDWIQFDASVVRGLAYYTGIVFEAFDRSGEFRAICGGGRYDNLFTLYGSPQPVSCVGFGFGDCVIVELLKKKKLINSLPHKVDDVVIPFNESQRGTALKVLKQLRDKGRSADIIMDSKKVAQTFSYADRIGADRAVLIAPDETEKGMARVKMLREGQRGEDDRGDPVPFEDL
# Assay: Leishmania infantum Histidine tRNA synthetase (LdHisRS)
# Type: functional
# Set-up: scale not given: in the data most compounds retested in dose-response had high values
# Details: 30 µM
row,SMILES,Percent Effect [%]
1,CNc1nc(C(=O)N2C[C@H]3CC[C@@H]2CN(C2CCOCC2)C3)cs1,4.17
2,CC(C)n1nc2c(cc1=O)CN(CC1CCCCO1)CC2 (stereo not drawn),35.6
3,O=C1[C@@H]2CCN(Cc3ccoc3)C[C@@H]2OCCN1c1ccccc1,9.49
4,CN1CCN(C(=O)[C@H]2CC[C@@H]3[C@@H](CCN3Cc3nccs3)O2)CC1,-10.1
5,Cc1ccccc1-c1noc(CN2CCc3nn(C)c(=O)cc3C2)n1,103
6,COc1cccc(C(=O)N2CCCCC2c2nccs2)c1OC (stereo not drawn),4.39
7,N#Cc1cccc(CN2C[C@@H](NC(=O)C3CC3)[C@H]3OCCC[C@H]32)c1,-2.75
8,Fc1ccc(F)c(CN2CCC(c3cc4ncccc4cn3)CC2)c1,35.2
9,Cc1nnsc1CNC(=O)Nc1cccc(N2CCN(C)C2=O)c1,11.8
10,Cc1nc(C)n(CC2CCCN2Cc2nc(C)c3ccccc3n2)n1 (stereo not drawn),56.5
11,Cc1cccc(CN2C[C@@H]3OCCN(CC(=O)N(C)C)[C@@H]3C2)c1,13.5
12,O=C(NC1CCCC1)N1C[C@H]2CN(c3ccccn3)C[C@@]2(C(=O)O)C1,3.92
13,Cc1ccc(NC(=O)Nc2c(O)oc3ccccc3c2=O)cc1,6.17
14,CNC(=O)[C@@H]1CC[C@@H]2[C@@H](CCN2Cc2cn(C)c3ccccc23)O1,13.2
15,O=C(c1nc2c(s1)CCCN2CC1CC1)N1CCCC1,40
16,COCCN1C(=O)[C@H]2CC[C@@H]1CN(S(=O)(=O)c1cccc(Cl)c1)C2,0
17,O=C(c1cscn1)N1C[C@H](OCc2cccnc2)[C@H]2COC[C@H]21,9.72
18,c1ccc(-n2cc(CNCC3CCCN3c3cccnn3)nn2)cc1 (stereo not drawn),6.14
19,Cc1noc(C(C)Nc2ccc3oc(C)nc3c2)n1 (stereo not drawn),106
20,CN(C)C(=O)CO[C@H]1CN(Cc2cccc(C#N)c2)[C@@H]2COC[C@H]12,-11.4

row,SMILES,Percent Effect [%]
1,CNC(=O)[C@@]12CCO[C@@H]1CCN(S(=O)(=O)c1ccc(C)cc1)C2,-5
2,Cc1cc(CN2CCc3nn(C)c(=O)cc3C2)on1,103
3,CC(C)(C)n1ncc2c1NC(=O)CC2c1ccc(C(=O)O)cc1 (stereo not drawn),26
4,N#Cc1ccc(OC[C@]23COC[C@H]2CN(c2ncccn2)C3)nc1,5.56
5,Cc1occc1C(=O)N1C[C@@H]2[C@@H](C1)OCC(=O)N2Cc1cccnc1,11.5
6,CCOc1ccc(C(=O)N(CCOC)Cc2c(C)nn(CC)c2C)o1,63.3
7,COCCOc1ncccc1C(=O)N1CCCCC1c1nccs1 (stereo not drawn),14.9
8,Cc1cs/c(=N/C(=O)c2csc(NCC(C)C)n2)[nH]1,75.3
9,c1ccc(-n2cc(CNCC3CCCN3c3cccnn3)cn2)cc1 (stereo not drawn),21.9
10,COCCNC(=O)[C@H]1CN(c2nnc(C)s2)C[C@H]2OCC[C@@H]12,5.11
11,CC(=O)N1C[C@@H]2CN(S(=O)(=O)C3CC3)CCO[C@@H]2C1,10
12,Cc1sc2nc(CCN)nc(N(CCN(C)C)CC3CCCO3)c2c1C (stereo not drawn),4.42
13,O=C(CC1=CSC2=NCCN12)N1CCCC(CCc2cccc(F)c2)C1 (stereo not drawn),28.3
14,N#Cc1ccc(N2CCC3(CC2)CC(OCc2cccnc2)CO3)cc1 (stereo not drawn),33.3
15,COc1cccc(SCCCn2cnc3c(N)ncnc32)c1,4.08
16,O=C1N(CC2CC2)CCC12CCN(c1ncccn1)CC2,24.4
17,O=C(CC1CCCCC1)N1C[C@H]2CC[C@@H]1CN(Cc1cccnc1)C2,9.68
18,CCN(CC)[C@H]1COC[C@@H]2CN(Cc3cnn(C)c3)C[C@@H]21,15.8
19,COCCN1CCCn2cnc(CNC3CCCC3)c2C1,77.8
20,COc1cccn(Cc2nnc(-c3cccc(F)c3)o2)c1=O,91.8

row,SMILES,Percent Effect [%]
1,Cc1ccc(N2CCCC(N(C)c3nn4cc(C)nc4s3)C2)nn1 (stereo not drawn),15.9
2,CCC(C)C(=O)Nc1ccc2oc(=O)n(CCN(C)C)c2c1 (stereo not drawn),27.7
3,Cn1nc2c(cc1=O)CN(Cc1nc(-c3cccnc3)no1)CC2,10.3
4,O=C(Nc1cccnc1)C1=Cc2ccccc2OC1,25
5,CS(=O)(=O)N[C@@H]1CN(C(=O)c2ccccn2)C[C@@H]2CCCO[C@@H]21,15.6
6,O=C1O[C@@H]2CN(Cc3ccncc3)C[C@@H]2N1CCCN1CCOCC1,-6.67
7,CC(C)c1nnc2n1CCN(C(=O)c1ccc(Cn3cccc3)cc1)C2,14.9
8,COCc1csc(NC(=O)NCc2ccsc2)n1,14.3
9,CO[C@H]1CN(C(=O)c2ccc[nH]2)[C@@H]2COC[C@H]12,-140
10,COCC(=O)N1CC[C@@H]2CN(Cc3cccc(Cl)c3)S(=O)(=O)[C@@H]2CC1,3.77
11,Cc1csc(CN2CC[C@H]3C[C@@H](c4noc(C)n4)O[C@@H]3C2)n1,12.9
12,CNC(=O)N1C[C@H]2C[C@H](C(=O)Nc3ccccc3)[C@@H](C1)O2,19.6
13,Cc1ccc(-c2nc(CN3CCc4cnc(C)nc4C3)no2)cc1,21.4
14,Cc1ccc(N2CCC3(CC2)COCCN(c2nccs2)C3)nn1,58.5
15,Cn1ccc2c(-c3cc(N4CCCCC4)ncn3)ccnc21,54.8
16,Cn1cc(Br)cc(NC(=O)CC(C)(C)C)c1=O,95
17,CSCC(C)NS(=O)(=O)c1ccc(C)c(N(C)C)c1 (stereo not drawn),19.3
18,Cc1cnc(N2C[C@@H]3CN(Cc4ccco4)CCC[C@]3(C(=O)O)C2)nc1,19.4
